24 compounds from PubChem BioAssay (Tox21) can be followed below.

Values without a mark were called inactive. Records with an inconclusive call do not appear. The source made the active and inactive calls. Unless noted, calls follow the shape of the dose curve; as a rule, active = well fitted curve in the direction sought with a large enough effect in the repeat runs; inconclusive = weak or mixed curves; inactive = no such curve, though single readings can be large; an effect the other way counts as inactive or inconclusive.

A short description of test [1]: qHTS assay for small molecule agonists of the p53 signaling pathway (AID 651631; calls by dose curve; also: nearly all actives have a fitted effect of over 15% in size; also: potency is read from the fitted curve at half-maximal effect). A digest of the protocol:
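Readout was fluorescence from the LiveBLAzer FRET substrate, applied for 2 h at room temperature after 16 h compound exposure at 37 °C. Cells were the p53RE-bla HCT-116 line, with beta-lactamase driven by p53 response elements.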

Test [2] in a line: qHTS assay for small molecules that induce genotoxicity in human embryonic kidney cells expressing luciferase-tagged ATAD5 (AID 651632). Also: nearly all actives have a fitted effect of over 15% in size. A digest of the protocol: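 Quantitative HTS in HEK293T expressing luciferase-tagged ATAD5, whose levels rise upon DNA damage. Exposure ran 16 hr at 37C and 5% CO2, with luminescence read 30 min after Amplite addition at room temperature.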
The nature of test [3]: qHTS assay for small molecule agonists of the p53 signaling pathway - cell viability (AID 651633; calls by dose curve; also: series mostly up to about 83 µM; nearly all actives have a fitted effect of over 30% in size). A digest of the protocol: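 p53RE-bla cells were treated with compound for 16 hours at 37 C. Cytotoxicity was then measured as CellTiter-Glo luminescence after 30 min at room temperature.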
A short description of test [4]: qHTS assay for small molecules that induce genotoxicity in human embryonic kidney cells expressing luciferase-tagged ATAD5 - cell viability (AID 651634; calls by dose curve; also: nearly all actives have a fitted effect of over 25% in size). In short, it runs like this: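 After 15.5 hr incubation with compound at 37C, 5% CO2, HEK293T ATAD5-luciferase cells received CellTiter-Fluor reagent; fluorescence intensity was quantified following 30 min at 37C.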

The nature of test [5]: qHTS assay for small molecule disruptors of the mitochondrial membrane potential - cell viability (AID 720634; calls by dose curve;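 also: human HepG2 liver cancer cells; series mostly up to about 83 µM; nearly all actives have a fitted effect of over 20% in size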). In short, it runs like this: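 ATP-based luminescent viability readout (CellTiter-Glo, 30 min, room temperature) in HepG2 cells multiplexed with the m-MPI membrane potential dye; compound exposure lasted 1 hr at 37 C.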
Test [6] can be described thus: qHTS assay for small molecule disruptors of the mitochondrial membrane potential (AID 720635). Also: potency is read from the fitted curve at half-maximal effect. In short, it runs like this: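 HepG2 cells exposed to compound 1 hr at 37C, then Mito-MPS dye 30 min. Ratio read of aggregate (540/590 nm) versus monomer (490/535 nm) fluorescence.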
Test [7] can be described thus: qHTS assay to test for compound auto fluorescence at 590 nm (red) in HepG2 cells (AID 720674). A digest of the protocol:
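Fluorescence at 590 nm emission following 540 nm excitation was recorded from HepG2 wells one hour after compound transfer, with DMSO-only wells as vehicle and Rose Bengal sodium equivalency as the scale.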

Test [8] can be described thus: qHTS assay to test for compound auto fluorescence at 535 nm (green) in HepG2 cells (AID 720675).
The nature of test [9]: qHTS assay to test for compound auto fluorescence at 460 nm (blue) in HEK293 cells (AID 720678). In short, it runs like this: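 HEK293 cells (2,000/well, medium with 10% dialyzed FBS) attached 4-5 hr, then exposed to compound overnight at 37C, 5% CO2. Blue fluorescence read at 405/460 nm, with triamterene as reference fluorophore.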
The nature of test [10]: qHTS assay to test for compound auto fluorescence at 590 nm (red) in HEK293 cells (AID 720679). In short, it runs like this: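 HEK293 cells (2,000/well, 10% dialyzed FBS) attached 4-5 hr, then dosed with compound or DMSO and incubated overnight at 37C, 5% CO2. Red fluorescence read at 540/590 nm, Rose Bengal sodium as reference fluorophore.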
% is scaled to controls: 0 for no effect and ±100 for the full control effect.

For the compound `O=[N+]([O-])c1cccc(I)c1`, the Potency entry in test [1], in [2], in test [3], in [4], in test [5] and in [6] was “inactive” throughout. Besides, the Potency entry in [9] is “inactive”. For the same compound, the compound was classed as inactive in [7], in test [8] and in test [10].

Take `O=C(O)CNc1ccccc1`: the Potency result in [1], in test [2], in test [3], in [4], in test [5] and in test [6] was “inactive” throughout. Besides, the Potency entry in test [9] was “inactive”. Moreover, the compound was classed as inactive in test [7], in test [8] and in test [10].

On to `CCc1c(C)[nH]c2c1C(=O)C(CN1CCOCC1)CC2` (configuration not stated), for which the Potency entry in test [1], in [2], in [3], in [4], in [5] and in [6] was “inactive” each time. In addition, the fluorescence, relative to Rose Bengal in test [7] was 0.262% [at 18.6 µM]. In [9], the fluorescence, % of triamterene is 0.0227% [at 18.6 µM]. For the same compound, the fluorescence, % of fluorescent control in test [10] was 0.192% [at 18.6 µM].

As to `CC1(C)[C@@H]2CC[C@]3(C2)[C@@H]1C(=O)CCC3(C)C`, the Potency entry in [1], in [2], in test [3], in [4], in test [5] and in test [6] was “inactive” throughout. Besides, the Potency entry in test [9] was “inactive”. Further, the outcome in test [7], in [8] and in [10] was inactive.

Turning to `CC(=O)Nc1ccn(C2COC(COC(=O)c3ccccc3)O2)c(=O)n1` (configuration not stated), the Potency in test [1] is 3.76 µM (active). In addition, the Potency entry in test [2], in test [3], in test [4], in test [5] and in test [6] was “inactive” each time. Moreover, the compound was classed as inactive in test [7], in [8] and in test [10].

As for `Cc1cccc(C)c1NC(=O)CN1CCCC1`, the Potency entry in test [1], in test [2], in test [3], in test [4], in [5] and in [6] was “inactive” each time. Also, the Potency result in [9] is “inactive”. In addition, the outcome in [7] and in test [10] was inactive.

Consider `CC(CN=Cc1ccccc1O)N=Cc1ccccc1O` (configuration not stated), for which the Potency entry in test [1], in test [2], in test [3], in [4], in test [5] and in [6] was “inactive” in each case. For the same compound, in [9], the Potency entry was “inactive”. The call in [7], in test [8] and in test [10] was inactive.

On to `NC(=O)c1ccccc1C(N)=O`, for which the Potency result in test [1], in test [2], in [3], in [4], in test [5] and in test [9] was “inactive” throughout. Further, the Potency in test [6] is 61.4 µM (active). In addition, the call in test [7], in test [8] and in test [10] was inactive.

As for `CCCCCCCCCC(C)C=O` (configuration not stated), the Potency entry in [1], in test [2], in [3], in [4], in test [5] and in test [6] was “inactive” throughout. Also, the Potency result in test [9] is “inactive”. Moreover, the call in test [7], in test [8] and in test [10] was inactive.

As for `CCOC(OCC)OCC`, the Potency result in [1], in test [2], in test [3], in test [4], in test [5] and in test [6] was “inactive” in each case. In addition, the Potency entry in test [9] was “inactive”. Moreover, the result in [7] and in test [10] was inactive.

On to `C=CC(C)(O)CC/C=C(/C)CCC=C(C)C` (configuration not stated), for which the Potency entry in test [1], in test [2], in test [3], in [4], in test [5] and in test [6] was “inactive” in each case. Also, the Potency result in test [9] is “inactive”. For the same compound, the compound was called inactive in test [7], in [8] and in [10].

On to `C[C@H](CN1CCCC1)C(=O)c1ccc(C(F)(F)F)cc1`, for which the Potency result in [1], in [2], in test [3], in test [4], in [5] and in test [6] was “inactive” throughout. Moreover, the Potency entry in [9] is “inactive”. Also, the call in [7], in [8] and in [10] was inactive.

With `O=C1C=CCCC1`, the Potency result in [1], in test [2], in test [3], in test [4], in [5] and in test [6] was “inactive” throughout. In test [9], the Potency entry is “inactive”. The outcome in test [7], in test [8] and in [10] was inactive.

For the compound `COC(=O)C(C)(C)C`, the Potency result in [1], in test [2], in [3], in test [4], in test [5] and in test [6] was “inactive” throughout. For the same compound, the Potency entry in test [9] was “inactive”. For the same compound, the call in [7], in test [8] and in test [10] was inactive.

With `C(/C=C/C=C/Nc1ccccc1)=Nc1ccccc1`, the Potency result in test [1], in test [2], in test [3], in test [4], in [5] and in test [6] was “inactive” in each case. The Potency entry in test [9] was “inactive”. For the same compound, the call in test [7], in test [8] and in test [10] was inactive.

With `O=C1CCCN1CCO`, the Potency result in test [1], in test [2], in [3], in [4], in test [5] and in [6] was “inactive” each time. Also, in test [9], the Potency result was “inactive”. The outcome in test [7], in test [8] and in test [10] was inactive.

For the compound `COc1ccc(C(=O)c2ccc(C)cc2)c(O)c1`, the Potency entry in [1], in test [2], in [3], in [4], in test [5] and in test [9] was “inactive” throughout. In addition, in test [6], the Potency is 61.8 µM (active). In addition, the compound was called inactive in test [7], in [8] and in [10].

Regarding `CCCCOC(=O)C(C)Oc1ccc(Oc2ccc(C(F)(F)F)cn2)cc1` (configuration not stated), the Potency result in test [1], in test [2], in test [3], in test [4], in test [5] and in [6] was “inactive” each time. Further, the Potency entry in [9] is “inactive”. The compound was called inactive in test [7] and in [10].

As to `C[Si](C)(C)O[Si](C)(C)O[Si](C)(C)C`, the Potency result in test [1], in test [2], in test [3], in test [4], in test [5] and in test [9] was “inactive” throughout. The call in test [7], in [8] and in [10] was inactive.

For `CCCCCCOC(=O)c1ccccc1`, the Potency entry in test [1], in test [2], in test [3], in test [4], in [5] and in [6] was “inactive” each time. In addition, the Potency result in test [9] is “inactive”. In addition, the result in [7] and in [10] was inactive.

As to `O=Cc1ccc([N+](=O)[O-])cc1`, the Potency entry in [1], in test [2], in test [3], in test [4], in test [5] and in [6] was “inactive” each time. Also, the Potency result in test [9] is “inactive”. The call in [7], in [8] and in [10] was inactive.

Consider `O=C(O)c1cc(C(=O)O)cc([N+](=O)[O-])c1`, for which the Potency result in test [1], in test [2], in test [3], in [4], in [5] and in [6] was “inactive” throughout. The Potency result in [9] was “inactive”. The result in test [7], in [8] and in test [10] was inactive.

Take `O=C(O)c1c2ccccc2cc2ccccc12`: the Potency result in test [1], in [2], in [3], in test [4], in test [5] and in [6] was “inactive” throughout. The Potency entry in test [9] is “inactive”. In addition, the outcome in test [7], in [8] and in [10] was inactive.

Take `CC(O)C(C)O` (configuration not stated): the Potency result in [1], in [2], in [3], in test [4], in test [5] and in test [6] was “inactive” each time. The Potency entry in test [9] is “inactive”. Further, the result in test [7] and in test [10] was inactive.
